Coupling enz – coupling enzyme interference in Giardia aldolase counter-screen | coupling enzyme system counterscreen, AmpLite Red fluorescence | activity change, negative = inhibition, % at 58.2 µM, hits read low | hit rate 0.67% among 290,000 | AID 2472; in the data active = activity change below about -30%
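Fluorescence at 525 nm excitation and 598 nm emission measured inhibition of the coupled detection system without aldolase. Compounds (at 57.5 uM final) were preincubated 10 min at room temperature with coupling enzyme reagent before a 20 min substrate/AmpLite Red step.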
KDM4E inh – blocks human JMJD2E demethylase activity. JMJD2E catalytic domain, FDH-coupled NADH fluorescence (FDH is formaldehyde dehydrogenase). Potency, µM (highest dose often 57.1 µM), usual class: inhibitors. hit rate 1.6% among 230,000. AID 2147; active = well fitted inhibition curve with a large enough effect, not every such curve was filed as active; inconclusive = small, poorly fitted or top-dose-only effect, or another doubt; inactive = no such curve, though single readings can be large or run the other way; note: nearly all actives have a fitted effect of over 50% in size
Target sequence (B2RXH2 1-337 limits assumed): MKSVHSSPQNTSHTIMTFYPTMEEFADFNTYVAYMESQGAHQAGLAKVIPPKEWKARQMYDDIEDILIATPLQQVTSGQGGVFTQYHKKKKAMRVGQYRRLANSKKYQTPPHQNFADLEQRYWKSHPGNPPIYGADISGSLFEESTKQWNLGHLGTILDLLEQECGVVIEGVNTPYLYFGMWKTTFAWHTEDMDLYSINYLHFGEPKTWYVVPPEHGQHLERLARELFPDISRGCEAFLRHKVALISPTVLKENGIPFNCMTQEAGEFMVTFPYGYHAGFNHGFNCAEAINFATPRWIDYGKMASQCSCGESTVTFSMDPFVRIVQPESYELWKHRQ
ALDH1A1 inh – blocks purified human ALDH1A1 activity. hit rate 7.3% among 220,000. Purified ALDH1A1, NADH fluorescence, propionaldehyde substrate. AID 1030. P00352. Potency, µM (series often up to 75.3 µM), hits mostly inhibitors; active = well fitted inhibition curve with a large enough effect, not every such curve was filed as active; inconclusive = small, poorly fitted or top-dose-only effect, or another doubt; inactive = no such curve, though single readings can be large or run the other way
Sfp PPTase inh – Sfp phosphopantetheinyl transferase inhibition; hit rate 3.5% among 310,000; Potency, µM, hits mostly inhibitors; Q9F4F7; Biochemical Sfp PPTase activity, qHTS;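 note: the enzyme is Sfp with the accession as filed and its product quenches rhodamine fluorescence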
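Buffer: 50 mM Hepes-Na pH 7.6, 10 mM MgCl2, 0.01% Nonidet P-40, 0.01% BSA. Enzyme 15 nM, pre-exposed to compound 15 min; substrates then added and fluorescence change tracked over 30 min.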
NPSR antag – neuropeptide S receptor (human) antagonism, cAMP. hit rate 1% among 220,000. Q6W5P4. Potency, µM (top dose mostly 38.3 µM), hits mostly inhibitors. CHO-NPSR cells, cAMP TR-FRET, antagonist mode. AID 1461; note: nearly all actives have a fitted effect of over 50% in size
Target sequence (Q6W5P4 whole entry, looked up): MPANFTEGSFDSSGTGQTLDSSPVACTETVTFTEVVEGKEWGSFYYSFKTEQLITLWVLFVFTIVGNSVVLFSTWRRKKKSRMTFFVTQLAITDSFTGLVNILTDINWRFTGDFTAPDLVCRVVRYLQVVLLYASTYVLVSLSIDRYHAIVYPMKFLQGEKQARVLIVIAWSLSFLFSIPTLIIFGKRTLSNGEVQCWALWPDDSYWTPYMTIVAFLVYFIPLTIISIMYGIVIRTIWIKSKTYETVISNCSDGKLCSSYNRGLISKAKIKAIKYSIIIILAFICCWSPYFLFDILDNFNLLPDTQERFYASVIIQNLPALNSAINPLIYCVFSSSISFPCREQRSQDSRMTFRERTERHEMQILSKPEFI
RGS12 GoLoco inh – inhibitors of human Gai1-RGS12 GoLoco interaction (red fluorophore); Gai1:RGS12 GoLoco peptide FP, rhodamine, 10 min; AID 880; hit rate 0.44% among 230,000; Potency, µM (highest dose often 61.6 µM), usual class: inhibitors; active = well fitted inhibition curve with a large enough effect, not every such curve was filed as active; inactive = no such curve, though single readings can be large or run the other way; note: nearly all actives have a fitted effect of over 30% in size
Numbers stand for hits; n = inactive; u = inconclusive; x = not tested or not shown. An excerpt weighted towards active compounds, which were near 8.5% of everything screened. Unless noted, calls come from the whole dose curve; as a rule, active = well fitted curve in the direction sought with a large enough effect; inconclusive = small, poorly fitted or top-dose-only effect, or another doubt; inactive = no such curve, though single readings can be large; an effect the other way counts as inactive or inconclusive.

SMILES | Coupling enz | KDM4E inh | ALDH1A1 inh | Sfp PPTase inh | NPSR antag | RGS12 GoLoco inh
CN(C)c1ccc(NC(=S)c2ccccn2)cc1 | n | 18µM | u | 45µM | n | n
CNc1oc(Cc2ccccc2)nc1S(=O)(=O)c1ccccc1 | n | n | 25µM | 50µM | n | n
COc1ccc2[nH]c3c(=O)n(CCCCC(=O)NCCN4CCCC4)c(=S)[nH]c3c2c1 | n | u | u | 79.4µM | u | n
O=C(c1ccccc1F)N1CCCC(C(=O)N2CCc3ccccc3C2)C1 (stereo not drawn) | n | n | x | n | n | n
N#C/C(=C\c1ccc(O)c(O)c1)S(=O)(=O)c1ccccc1 | n | 25.1µM | u | n | n | n
CC(NCc1cc(Br)ccc1OCC(=O)NCc1ccccc1)c1ccccc1 (stereo not drawn) | n | n | u | n | u | n
NNC(=O)c1cccc(COc2cccc(Br)c2)c1 | n | n | 3.16µM | n | n | n
COc1ccc(C=O)cc1OC(=O)C1(C)Cc2ccccc2C(=O)O1 (stereo not drawn) | n | n | 5.01µM | n | n | n
CC(C)(C)NC(=O)NC(=O)CN1CCN(c2ncc(C(F)(F)F)cc2Cl)CC1 | n | n | 28.2µM | n | n | n
Nc1sc(-c2ccccc2)cc1-c1n[nH]c(=S)n1C1CCCCC1 | n | n | x | n | u | n
Cn1c(SCc2nc3ccccc3[nH]2)nnc1-c1ccccn1 | n | n | n | n | n | n
Cc1ccc(C(=O)c2c3ccccc3[n+]([O-])n2CCC(N)=O)cc1 | n | x | x | n | x | x
CCOC(=O)C1=C(O)c2ccccc2C(=O)/C1=C\c1ccc(C)cc1 | -51 | u | 7.9µM | 11µM | n | n
CCN1C(=O)C=CC1=O | x | n | u | x | u | n
CCCc1cc(=O)oc2cc(OCC(=O)NC3CC(C)(C)NC(C)(C)C3)ccc12 | n | x | x | n | x | x
O=c1nc2s/c(=C\c3ccco3)c(=O)n2nc1Cc1ccc(F)cc1 | n | n | n | 44.7µM | n | n
O=C(Cn1nnc(-c2ccc(F)cc2)n1)OCC(=O)c1ccccc1 | n | n | u | 79µM | n | n
CCc1ccc(N(CC(=O)NC2CCCC2)C(=O)CCC(=O)Nc2ccccn2)cc1 | n | x | x | n | x | x
CC1CCN(S(=O)(=O)c2cc([N+](=O)[O-])ccc2Cl)CC1 | n | n | 3.5µM | n | n | n
CC(C)(C)c1cnnn1-c1ccc(NC(=O)c2ccc3c(c2)OCO3)cc1 | n | n | 12µM | n | n | n
C=CCN1C(=O)C(O)(CC(=O)c2ccccc2)c2ccccc21 (stereo not drawn) | n | n | 3.55µM | n | n | n
Cc1cccc(C)c1-n1c(C)cc(/C=N/NC(N)=S)c1C | n | n | u | u | n | n
S=C(Nc1ccc(Cl)cc1)c1sc(N2CCCCC2)nc1N1CCOCC1 | n | n | n | u | n | n
CCC1(CC)C(=O)C2=C3C1[C@H](C(=O)OC)C=C(C(=O)OC)C[C@H]3n1c(=O)n(-c3ccccc3)c(=O)n1[C@H]2C (stereo partly drawn) | n | x | x | n | x | x
CC(/C=C(\NC(=O)c1ccccc1)C(=O)N=Nc1c(O)[nH]c2ccc(C)cc12)=C\c1ccccc1 | n | n | n | n | n | n
SMILES | Coupling enz | KDM4E inh | ALDH1A1 inh | Sfp PPTase inh | NPSR antag | RGS12 GoLoco inh
Cc1cc(C)c2[nH]c(=O)c(CN(Cc3nnnn3C3CCCC3)C3CCCCC3)cc2c1 | n | n | 17.8µM | n | u | n
O=C(O)C1=C[C@H](c2ccc(Br)cc2)C[C@H](OCc2ccc(CO)cc2)O1 | n | n | u | n | n | n
Cn1c(N2CCOCC2)nc2c1c(=O)n(Cc1ccc(Cl)c(Cl)c1)c(=O)n2C | n | n | n | n | n | n
O=C(Nc1nccs1)C1CCCN1S(=O)(=O)c1ccc(Cl)cc1 (stereo not drawn) | n | n | 17.8µM | n | u | n
COc1ccccc1CNC(=O)c1cccc(-c2ccccc2OC)n1 | n | x | 32µM | n | x | n
COc1ccc(N2CCN(C(c3cccs3)C(C)NS(C)(=O)=O)CC2)cc1 (stereo not drawn) | n | n | n | n | n | n
Cc1nn(C(=O)c2cccc([N+](=O)[O-])c2)c(C)c1Cl | n | x | x | n | x | x
CC1CN(CCOCCOc2ccccc2-c2ccccc2)CC(C)O1 (stereo not drawn) | n | x | x | 44.7µM | x | x
CCOc1ccc(C2NC(=O)C(C#N)=C(S)N2c2ccc(C)cc2)cc1OC (stereo not drawn) | n | n | u | 44.7µM | n | n
O=C(NNC(=O)c1cc(-c2ccco2)nc2ccccc12)c1ccccc1 | n | u | u | 20µM | n | n
O=C1C2C(C(=O)N1Cc1ccco1)C1C=CC2C12CC2 (stereo not drawn) | n | n | 13µM | n | n | n
CC(C)c1ccc(N=C(N)N=C(N)N)cc1 | n | n | n | n | n | n
O=c1[nH]c2cc3c(cc2cc1C(c1nnnn1Cc1ccccc1)N1CCCCCC1)OCCO3 (stereo not drawn) | n | u | u | n | u | n
Cc1cc(C)c(C#N)c(SCCS(=O)(=O)c2ccc(Cl)cc2)n1 | n | n | x | n | n | n
Cc1noc(C)c1CSc1ccccc1C(=O)O | n | x | x | n | x | x
CC(C)(C)NC(=O)C(c1ccc(O)cc1)N(C(=O)Cn1nnc(-c2ccc(F)cc2)n1)c1ccccc1F (stereo not drawn) | n | n | n | n | 13µM | n
CCCN1CCc2c(sc(NC(=S)NC(=O)c3ccccc3)c2C#N)C1 | n | u | 7.9µM | 50µM | n | n
CS(=O)(=O)N(CC(=O)NCCSCc1cccc(Cl)c1)c1ccccc1F | n | x | x | n | x | x
O=C(c1ccccc1F)c1cc2c(cc1[N+](=O)[O-])OCCO2 | n | n | 11µM | n | n | n
O=C1C(=C(O)c2ccccc2)C(=O)c2ccccc21 | n | n | 4µM | n | n | n
CCN(CC(=O)NC(C)C)C(=O)[C@H](C)NC(=O)c1ccc(Br)cc1 | n | n | n | n | n | n
O=C(O)c1ccc2nc(-c3ccccc3)c(-c3ccccc3)nc2c1 | n | u | u | n | n | n
COc1cc(/C=N/NC2=NCCCCC2)ccc1O | n | n | x | n | n | n
Cc1ccc(S(=O)(=O)N(CC(=O)Nc2ccccc2C(=O)O)c2ccc(Cl)cc2)cc1 | n | u | n | n | n | n
Cc1ccccc1C(=O)N1CCN(C(c2ccccc2)c2ccccc2)CC1 | n | n | x | n | u | n
Nc1cccc(-n2nnnc2CN2CCOCC2)c1 | -30.9 | n | u | n | n | n
Nc1c(N2CCCCC2)c2ccccc2oc1=O | n | n | n | n | n | n
O=C(O)COCC(=O)Nc1ccc(-n2cnnn2)cc1 | n | n | u | n | n | n
